Records with an inconclusive call do not appear. Where a call stands in place of a potency, no number is given. Unmarked numbers belong to inactive results. Activity calls are given as the source filed them. Calls follow the shape of the full dose curve.

For this assay, the target named is Beta-2 adrenergic receptor (Homo sapiens) (UniProt P07550). Briefly: Adrenergic beta2 receptor (ADRB2) small molecule antagonists, cell-based qHTS assay (AID 1963592). Also: nearly all actives have a fitted effect of over 50% in size. As to conditions: CHO-ADRB2 cells, isoproterenol-stimulated cAMP HTRF ratio, 0.5 h; series mostly up to 92.4 µM; activity change, negative = inhibition: at the top concentration. An excerpt: U.S. Tox21 Program National Center for Advancing Translational Sciences [NCATS] Division of Preclinical Innovation [DPI] U.S. Environmental Protection Agency [EPA] National Institutes of Environmental Health Sciences [NIEHS] National Toxicology Program [NTP] U.S. Food and Drug Administration [FDA] Tox21 Assay Overview: Beta adrenergic receptors (Beta-ARs) belong to the G-protein coupled receptor (GPCR) superfamily, includes three subtypes - beta1, beta2, and beta3. Beta1-AR is the predominant receptor subtype expressed in the heart, and beta2-AR is expressed in the kidney, lung, blood vessel and in the heart, and beta3 is found in the adipocytes. Beta1 and 2 ARs couple to Gs protein and elevate cyclic adenosine mono phosphate (cAMP), which activates protein kinase A and leads to the downstream signaling responsible for the physiological actions. Beta-AR agonists or antagonists are the most prescribed therapeutic agents for heart failure and asthma, and these were one of the first target receptors for the rational drug design. Tox21 10K compound library was screened using the cAMP-Gs dynamic assay (Cisbio Bioassays, Shelton, CT) to identify agonists/antagonists of the Gs-coupled human adrenergic, beta2 receptor (ADRB2) in the CHO-ADRB2 cell line (Codex BioSolutions, Inc. Gaithersburg, MD), which stably over-expresses ADRB2. The principle of cAMP-Gs dynamic assay is based on HTRF technology, which facilitates the fluorescence resonance energy transfer (FRET) between donor Europium cryptate and acceptor d2-labeled cAMP. The cAMP generated within cells competes with the red acceptor, d2-labled cAMP, for binding to the monoclonal anti-cAMP-cryptate (Europium donor). An increase in intracellular cAMP leads to the disruption of FRET signal, and the signal is inversely proportional to the cAMP concentration. Propranolol HCl (Sigma-Aldrich, St. Louis, MO) was used as a positive control in the screening.
Sequence of Beta-2 adrenergic receptor (Homo sapiens) (P07550 whole entry, looked up): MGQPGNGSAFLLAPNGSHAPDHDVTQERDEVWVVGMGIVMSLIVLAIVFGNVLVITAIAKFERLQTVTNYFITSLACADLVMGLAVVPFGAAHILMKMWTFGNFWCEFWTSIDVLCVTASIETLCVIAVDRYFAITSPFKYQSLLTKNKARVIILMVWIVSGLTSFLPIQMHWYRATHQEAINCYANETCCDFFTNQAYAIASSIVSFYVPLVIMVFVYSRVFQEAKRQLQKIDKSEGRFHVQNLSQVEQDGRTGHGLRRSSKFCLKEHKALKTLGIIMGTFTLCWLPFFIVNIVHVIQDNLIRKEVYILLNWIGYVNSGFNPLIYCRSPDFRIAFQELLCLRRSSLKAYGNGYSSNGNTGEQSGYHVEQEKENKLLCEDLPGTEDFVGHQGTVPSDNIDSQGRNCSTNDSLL
Tox21 Assay Protocol Summary: CHO-ADRB2 cells were dispensed at 1,000/well in 4uL assay medium into white/solid 1536-well plates (Greiner Bio-One North America Inc., Monroe, NC) using a Multidrop Combi dispenser (ThermoFisher Scientific, Waltham, MA). The assay plates were incubated at 37C and 5% CO2 for an overnight (18-20hr). Then positive control and test compounds dissolved in DMSO were transferred to the assay plates at 23nL using a Pintool station (Wako, San Diego, CA). Following the compound and positive control transfer, 1uL agonist-stimulation mix containing 1nM Isoproterenol HCl, 100uM IBMX and 25uM Ro-20-1724 was added to each well of the assay plates using BioRAPTR Flying Reagent Dispenser (FRD, Beckman Coulter, Brea, CA). The assay plates were incubated at room temperature for 0.5hr. Then 2.5ul each d2-labled cAMP and anti-cAMP-cryptate solutions were added separately to each well of the assay plates using an FRD and the assay plates were incubated at room temperature for 1hr. The fluorescence signal was measured at two different wavelengths (665nm and 615nm) using an Envision plate reader (Perkin Elmer, Shelton, CT). Data were expressed as the ratio of 665 nm/615 nm.
On the technique in general: In qHTS, concentration-response curves come from the screen itself.
For `CCCCCCCCCCCCS`, the Potency result is “inactive”.

For `c1ccc2ccccc2c1`, the Potency result was “inactive”.

Consider `C=CC(=O)OCCOCCOCCOCCOC(=O)C=C`, for which the “activity change, negative = inhibition” value was 1.12%.

As to `CC(=O)CCC(=O)O`, the Potency result was “inactive”.

For `C/C=C/c1ccc(OCC)c(O)c1`, the Potency result is “inactive”.

Take `CCCCCCCCCCCCc1ccccc1O`: the Potency result was “inactive”.

With `Brc1ccc(Br)c(Br)c1`, the Potency entry is “inactive”.

With `CCCCCCCCCCCCCCCC(=O)OC(C)C`, the “activity change, negative = inhibition” value was 2.91% [at 42.5 µM].

Take `O=C(Cl)c1c(Cl)c(Cl)c(C(=O)Cl)c(Cl)c1Cl`: the Potency entry was “inactive”.

On to `C/C=C/c1ccc(OC)cc1`, for which the Potency result is “inactive”.

With `C[C@]12C[C@H](O)[C@H]3[C@@H](CCC4=CC(=O)CC[C@@]43C)[C@@H]1CC[C@@H]2C(=O)CO`, the Potency result is “inactive”.

Take `CC(=O)Nc1ccc2c(c1)Cc1cc(NC(C)=O)ccc1-2`: the Potency result is “inactive”.

As for `CCC(=O)OC/C=C/c1ccccc1`, the Potency entry is “inactive”.

Turning to `Nc1nc(=S)c2[nH]cnc2[nH]1`, the Potency result is “inactive”.

With `COc1cc2c(c(OC)c1OC)-c1ccc(OC)c(=O)cc1[C@@H](NC(C)=O)CC2`, the “activity change, negative = inhibition” value is 2.2% [at 42.5 µM].

Take `CCO[Si](CCCNC(N)=O)(OCC)OCC`: the Potency result was “inactive”.

With `OCCc1ccccc1`, the Potency entry was “inactive”.

Consider `CCN(CC)C(=O)c1cccc(C)c1`, for which the Potency result is “inactive”.

Regarding `[O-]/[N+](=N\O)c1ccccc1`, the Potency entry is “inactive”.

As for `O=C(O)c1ccc(C(=O)O)cc1`, the Potency result was “inactive”.

As to `CC(=O)OCCC(C)C`, the Potency result is “inactive”.

As to `CCc1cccc2c3c([nH]c12)C(CC)(CC(=O)O)OCC3` (stereo not given), the Potency result was “inactive”.

Consider `c1ccc2cc3c(ccc4ccccc43)cc2c1`, for which the “activity change, negative = inhibition” value is 6%.

Turning to `OCCOCCOCCOCCO`, the Potency result is “inactive”.

For `CCCCC(C=O)CC` (stereo not given), the Potency entry was “inactive”.

Turning to `C=CCOC(=O)C(=C)C`, the Potency result was “inactive”.

As for `CCCCCC1=CCCC1=O`, the Potency result was “inactive”.

For `c1cnc2c(c1)ccc1cccnc12`, the Potency entry is “inactive”.

For the molecule `C=C(C)CC(C)(C)C`, the Potency entry is “inactive”.

Take `CC(C)c1ccc(C(C)C)cc1`: the Potency entry was “inactive”.

Take `OC[C@@H](O)[C@@H](O[C@@H]1O[C@H](CO)[C@H](O)[C@H](O)[C@H]1O)[C@H](O)[C@@H](O)CO`: the Potency result was “inactive”.

Take `CC(=O)c1ccccn1`: the Potency entry was “inactive”.

On to `O=c1ccc2ccccc2o1`, for which the Potency entry is “inactive”.

With `NC(N)=Nc1nc(CSCC/C(N)=N/S(N)(=O)=O)cs1`, the Potency result is “inactive”.

As to `Cc1ccc(S(=O)(=O)N=C=O)cc1`, the Potency entry is “inactive”.

For `O=C(OCC1CCC2OC2C1)C1CCC2OC2C1` (stereo not given), the Potency result is “inactive”.

Consider `C=C(C)C1CC=C(C)C(OC(C)=O)C1` (stereo not given), for which the Potency result is “inactive”.

Consider `CCc1cccc(O)c1`, for which the Potency result is “inactive”.

For the molecule `C=CC(=O)OCCCC`, the Potency entry is “inactive”.

As for `O=C1NC(=O)C(c2ccccc2)(c2ccccc2)N1`, the Potency result is “inactive”.
